Holding throughout (experiment): DAPPL (digital affinity profiling via proximity ligation, sequencing); 10 mM Tris-HCl pH 7.5, 50 mM NaCl, 1 mM DTT, 4% glycerol, room temperature, 30 min; GST-TFs on glutathione beads, 16-mer random dsDNA library, 0.1% formaldehyde crosslink after washing; high values mean tight binding
What all share (conditions): protein: recombinant; tags: N-terminal GST; dsDNA, one strand shown

For one test, the target named is T1, ERG (Homo sapiens, UniProt P11308 1-479).
T1 sequence: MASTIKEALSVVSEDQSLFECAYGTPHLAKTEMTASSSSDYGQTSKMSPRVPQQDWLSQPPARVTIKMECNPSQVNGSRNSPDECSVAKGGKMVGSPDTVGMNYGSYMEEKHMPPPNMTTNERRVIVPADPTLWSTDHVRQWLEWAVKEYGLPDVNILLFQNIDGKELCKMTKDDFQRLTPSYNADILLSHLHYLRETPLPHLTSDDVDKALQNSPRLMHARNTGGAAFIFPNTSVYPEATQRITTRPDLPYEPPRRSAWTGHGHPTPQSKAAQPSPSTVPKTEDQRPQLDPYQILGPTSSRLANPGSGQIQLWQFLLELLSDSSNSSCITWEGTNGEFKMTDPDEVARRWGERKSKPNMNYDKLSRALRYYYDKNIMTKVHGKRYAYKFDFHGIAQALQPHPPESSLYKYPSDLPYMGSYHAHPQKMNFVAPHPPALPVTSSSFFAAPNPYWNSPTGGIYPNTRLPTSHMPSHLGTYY
Put shortly: (§1)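 Binding signal is each hexamer's read frequency for a factor divided by its frequency in the tag-only sample. The factors were GST-fused human transcription factors from yeast, captured on glutathione beads, DNA-barcoded and pooled with that sample. Pools were incubated with 200 nmole of a random double-stranded 16-mer DNA library in Tris/NaCl/DTT/glycerol buffer at room temperature for 30 min, then washed, crosslinked with 0.1% formaldehyde, proximity-ligated with BsaI/T4 ligase (1 h, 37 °C), PCR-amplified and sequenced on an Illumina NextSeq500.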

Another test has as its target ELF1 (Homo sapiens, UniProt P32519 1-619). In short, it runs like this:
as §1

In another test the target is T2, EHF (Homo sapiens, UniProt Q9NZC4 1-300).
T2 sequence: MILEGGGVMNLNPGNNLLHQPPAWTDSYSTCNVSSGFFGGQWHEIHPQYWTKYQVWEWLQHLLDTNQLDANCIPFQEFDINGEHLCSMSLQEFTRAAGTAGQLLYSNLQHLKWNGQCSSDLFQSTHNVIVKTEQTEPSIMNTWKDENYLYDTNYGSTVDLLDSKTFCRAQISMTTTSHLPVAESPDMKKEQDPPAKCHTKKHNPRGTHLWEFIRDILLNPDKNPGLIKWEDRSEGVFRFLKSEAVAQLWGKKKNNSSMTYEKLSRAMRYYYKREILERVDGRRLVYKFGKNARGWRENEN
Put shortly: as §1

The target in another test is SPI1 (Homo sapiens, UniProt P17947 1-270). In short, it runs like this:
as §1

The target of a further test is ETV5 (Homo sapiens, UniProt P41161 1-510). Put shortly: as §1
ETV5, sequence (P41161 whole entry): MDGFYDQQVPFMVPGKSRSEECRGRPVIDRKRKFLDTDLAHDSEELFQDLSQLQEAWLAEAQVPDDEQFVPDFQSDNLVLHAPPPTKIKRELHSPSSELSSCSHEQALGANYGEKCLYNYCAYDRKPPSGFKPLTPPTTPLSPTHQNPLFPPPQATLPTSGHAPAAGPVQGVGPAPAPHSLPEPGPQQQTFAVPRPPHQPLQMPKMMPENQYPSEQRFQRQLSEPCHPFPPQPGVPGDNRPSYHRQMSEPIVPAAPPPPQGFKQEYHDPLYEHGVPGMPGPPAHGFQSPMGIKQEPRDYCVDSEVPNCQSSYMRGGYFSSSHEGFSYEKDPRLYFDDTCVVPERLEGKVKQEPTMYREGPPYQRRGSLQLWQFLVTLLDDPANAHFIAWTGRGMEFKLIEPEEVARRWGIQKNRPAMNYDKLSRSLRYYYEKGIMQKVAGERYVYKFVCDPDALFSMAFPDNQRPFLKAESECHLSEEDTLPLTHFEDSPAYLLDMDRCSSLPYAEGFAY
For the next test, the target named is T3, ELK4 (Homo sapiens, UniProt P28324-2 1-405).
T3 sequence: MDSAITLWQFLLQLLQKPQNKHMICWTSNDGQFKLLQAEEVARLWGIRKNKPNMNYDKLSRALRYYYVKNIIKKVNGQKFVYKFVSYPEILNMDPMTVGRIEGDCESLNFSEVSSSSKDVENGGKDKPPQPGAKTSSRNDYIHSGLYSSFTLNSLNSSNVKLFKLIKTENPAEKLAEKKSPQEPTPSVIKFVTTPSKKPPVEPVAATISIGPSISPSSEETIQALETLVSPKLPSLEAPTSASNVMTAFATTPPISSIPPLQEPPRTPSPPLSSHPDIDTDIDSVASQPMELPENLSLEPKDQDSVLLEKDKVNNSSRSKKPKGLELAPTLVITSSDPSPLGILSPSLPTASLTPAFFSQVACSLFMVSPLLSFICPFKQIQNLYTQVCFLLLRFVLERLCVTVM
Put shortly:
as §1

Another test concerns the target ETV1 (Homo sapiens, UniProt P50549 1-477). In short, it runs like this: as §1
In the next test the target is T4, ERF (Homo sapiens, UniProt P50548 1-548).
T4 sequence: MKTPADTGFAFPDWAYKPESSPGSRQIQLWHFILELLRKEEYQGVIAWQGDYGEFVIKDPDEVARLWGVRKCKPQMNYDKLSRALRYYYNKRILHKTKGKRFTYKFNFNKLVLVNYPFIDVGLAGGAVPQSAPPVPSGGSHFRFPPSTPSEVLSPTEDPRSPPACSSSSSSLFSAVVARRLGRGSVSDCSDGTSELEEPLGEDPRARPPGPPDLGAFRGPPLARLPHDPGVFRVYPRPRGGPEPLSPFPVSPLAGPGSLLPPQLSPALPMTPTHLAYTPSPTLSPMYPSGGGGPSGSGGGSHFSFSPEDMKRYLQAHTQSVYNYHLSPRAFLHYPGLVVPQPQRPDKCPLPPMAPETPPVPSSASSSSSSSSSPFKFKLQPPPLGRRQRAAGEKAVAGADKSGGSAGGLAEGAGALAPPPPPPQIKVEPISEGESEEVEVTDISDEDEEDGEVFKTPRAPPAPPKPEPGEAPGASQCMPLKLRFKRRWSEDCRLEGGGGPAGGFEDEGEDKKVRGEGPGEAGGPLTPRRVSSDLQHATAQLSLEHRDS
In short, it runs like this: as §1

For another test, the target named is T5, ETV3L (Homo sapiens, UniProt Q6ZN32 1-361).
T5 sequence: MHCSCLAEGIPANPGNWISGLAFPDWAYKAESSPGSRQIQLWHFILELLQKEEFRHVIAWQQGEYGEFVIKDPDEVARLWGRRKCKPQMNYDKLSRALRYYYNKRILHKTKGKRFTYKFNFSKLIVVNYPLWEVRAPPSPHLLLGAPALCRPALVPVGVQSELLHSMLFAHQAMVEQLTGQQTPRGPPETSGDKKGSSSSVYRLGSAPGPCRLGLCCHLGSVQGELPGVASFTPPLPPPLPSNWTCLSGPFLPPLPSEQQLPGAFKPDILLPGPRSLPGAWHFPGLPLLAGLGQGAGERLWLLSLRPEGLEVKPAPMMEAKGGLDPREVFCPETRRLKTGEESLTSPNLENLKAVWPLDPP
Put shortly:
as §1

A further test concerns the target T6, ETS2 (Homo sapiens, UniProt P15036 1-469).
T6 sequence: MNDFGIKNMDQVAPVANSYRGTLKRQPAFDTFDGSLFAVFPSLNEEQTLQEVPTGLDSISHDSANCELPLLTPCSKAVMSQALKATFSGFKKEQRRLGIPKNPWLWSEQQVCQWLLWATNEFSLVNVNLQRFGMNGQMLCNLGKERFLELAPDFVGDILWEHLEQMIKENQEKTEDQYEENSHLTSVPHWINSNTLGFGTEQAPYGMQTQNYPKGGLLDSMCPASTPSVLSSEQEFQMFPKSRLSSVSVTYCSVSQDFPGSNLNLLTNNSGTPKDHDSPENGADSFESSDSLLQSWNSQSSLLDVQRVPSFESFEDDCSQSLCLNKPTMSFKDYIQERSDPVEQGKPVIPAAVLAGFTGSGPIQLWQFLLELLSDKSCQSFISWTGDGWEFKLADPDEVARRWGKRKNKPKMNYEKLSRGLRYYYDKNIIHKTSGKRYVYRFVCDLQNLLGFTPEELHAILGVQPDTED
Put shortly:
as §1

For a further test, the target named is T7, ETV7 (Homo sapiens, UniProt Q9Y603 1-341).
T7 sequence: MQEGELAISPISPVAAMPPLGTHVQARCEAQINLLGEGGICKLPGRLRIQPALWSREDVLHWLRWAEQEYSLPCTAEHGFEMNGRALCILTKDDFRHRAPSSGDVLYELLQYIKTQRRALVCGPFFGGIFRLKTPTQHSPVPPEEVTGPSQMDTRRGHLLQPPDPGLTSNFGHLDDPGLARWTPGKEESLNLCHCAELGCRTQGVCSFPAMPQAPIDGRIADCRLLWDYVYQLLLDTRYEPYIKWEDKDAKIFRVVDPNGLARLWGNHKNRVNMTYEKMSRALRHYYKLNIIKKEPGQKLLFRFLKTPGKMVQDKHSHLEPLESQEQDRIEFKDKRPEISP
In short, it runs like this:
as §1

The next test deals with ETV6 (Homo sapiens, UniProt P41212 1-452). Put shortly:
as §1

ETV6, sequence (P41212 whole entry): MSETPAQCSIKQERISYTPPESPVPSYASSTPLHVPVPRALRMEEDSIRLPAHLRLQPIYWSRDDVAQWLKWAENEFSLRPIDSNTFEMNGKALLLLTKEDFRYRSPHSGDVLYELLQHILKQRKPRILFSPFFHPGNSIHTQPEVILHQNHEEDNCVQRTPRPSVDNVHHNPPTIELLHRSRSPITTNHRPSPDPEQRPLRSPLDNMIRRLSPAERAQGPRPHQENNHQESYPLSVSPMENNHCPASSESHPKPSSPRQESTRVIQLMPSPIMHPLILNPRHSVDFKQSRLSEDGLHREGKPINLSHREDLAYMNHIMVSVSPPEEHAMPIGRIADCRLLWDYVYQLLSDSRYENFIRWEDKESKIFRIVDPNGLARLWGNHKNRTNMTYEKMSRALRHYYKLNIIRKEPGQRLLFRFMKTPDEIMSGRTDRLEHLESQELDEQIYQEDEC
ETV1, sequence (P50549 whole entry): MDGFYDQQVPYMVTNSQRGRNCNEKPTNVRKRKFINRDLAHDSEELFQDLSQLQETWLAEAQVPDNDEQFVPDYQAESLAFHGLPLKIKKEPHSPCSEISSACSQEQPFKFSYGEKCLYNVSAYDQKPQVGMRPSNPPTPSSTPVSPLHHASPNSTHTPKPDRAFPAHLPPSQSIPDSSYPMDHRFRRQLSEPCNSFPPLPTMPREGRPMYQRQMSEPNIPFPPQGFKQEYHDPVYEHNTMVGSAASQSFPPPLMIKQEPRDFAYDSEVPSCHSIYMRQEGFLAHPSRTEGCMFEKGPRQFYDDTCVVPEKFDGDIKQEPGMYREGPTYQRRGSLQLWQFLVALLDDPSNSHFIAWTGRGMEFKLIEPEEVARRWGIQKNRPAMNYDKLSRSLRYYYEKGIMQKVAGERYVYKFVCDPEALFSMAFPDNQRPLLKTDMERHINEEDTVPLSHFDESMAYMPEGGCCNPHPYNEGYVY
ELF1, sequence (P32519 whole entry): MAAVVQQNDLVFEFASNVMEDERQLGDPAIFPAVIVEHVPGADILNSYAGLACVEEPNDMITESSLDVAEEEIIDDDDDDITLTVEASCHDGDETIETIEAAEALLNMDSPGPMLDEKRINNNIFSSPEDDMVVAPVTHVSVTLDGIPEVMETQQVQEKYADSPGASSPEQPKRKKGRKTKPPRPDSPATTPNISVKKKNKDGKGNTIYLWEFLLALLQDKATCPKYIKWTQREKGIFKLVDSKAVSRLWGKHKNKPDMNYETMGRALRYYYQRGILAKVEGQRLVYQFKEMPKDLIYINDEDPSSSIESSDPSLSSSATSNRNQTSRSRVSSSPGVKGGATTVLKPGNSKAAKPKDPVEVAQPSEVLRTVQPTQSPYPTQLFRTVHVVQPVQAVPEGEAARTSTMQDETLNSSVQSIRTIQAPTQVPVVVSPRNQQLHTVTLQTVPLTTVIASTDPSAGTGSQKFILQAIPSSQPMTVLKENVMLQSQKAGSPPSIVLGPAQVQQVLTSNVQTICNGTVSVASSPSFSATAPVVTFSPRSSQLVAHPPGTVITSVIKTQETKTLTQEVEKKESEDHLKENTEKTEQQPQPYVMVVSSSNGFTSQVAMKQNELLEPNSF

In the case of TCACGG, the binding signal is 1.02 fold enrichment (6-mer frequency, TF over GST control) in the test with ERG; 1.06 fold enrichment (6-mer frequency, TF over GST control) in the test with ELF1; 1.08 fold enrichment (6-mer frequency, TF over GST control) with EHF; 1.01 fold enrichment (6-mer frequency, TF over GST control) with SPI1; 1.04 fold enrichment (6-mer frequency, TF over GST control) in the test with ETV5; 1.02 fold enrichment (6-mer frequency, TF over GST control) with ELK4. In addition, the binding signal was 1.09 fold enrichment (6-mer frequency, TF over GST control) with ETV1; 1.06 fold enrichment (6-mer frequency, TF over GST control) with ERF; 1.02 fold enrichment (6-mer frequency, TF over GST control) in the test with ETV3L; 1.04 fold enrichment (6-mer frequency, TF over GST control) with ETS2; 1.04 fold enrichment (6-mer frequency, TF over GST control) with ETV7; 1.05 fold enrichment (6-mer frequency, TF over GST control) in the test with ETV6.

Source of the values: publication PMC7862700, “An all-to-all approach to the identification of sequence-specific readers for epigenetic DNA modifications on cytosine”.
